# TDP1 cell noCPT: qHTS for Inhibitors of human tyrosyl-DNA phosphodiesterase 1 (TDP1): qHTS in cells in absence of CPT; DT40 Tdp1-/- hTDP1 cells, no CPT, ATP luminescence, 48 h; Potency, µM (titrated, usually from 46.2 µM), without a hit: at the highest dose activity change, negative = growth inhibition, actives largely listed as inhibitors; hit rate 15% among 420,000; note: potency is the fitted concentration of half-maximal effect; % is set by controls: 0 for no effect and ±100 for the full control effect; nearly all actives have a fitted effect of over 55% in size
#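 DT40 Tdp1-/-;hTDP1 cells, no CPT (DMSO vehicle only), 400 cells/well; compounds pin-transferred; ≥48 hr, 37 °C; CellTiter-Glo 30 min RT dark, luminescence read.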
# D3 antag: D3 dopamine receptor (human) antagonism. hit rate 2.5% among 360,000. D3R cells, DiscoveRx beta-arrestin luminescence, antagonist mode; stronger effect = lower value. AID 652054. P35462. max response, negative = inhibition, %; in the data active = max response below about -50%; inconclusive = no clear call, values can overlap the other calls; note: % is set by controls: 0 for no effect and ±100 for the full control effect
#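 Cells expressing the human receptor were seeded at 1500 cells/well, incubated overnight at 37 degrees C in 5% CO2, then exposed to library compounds with dopamine controls for 90 minutes at 37 degrees C before luminescent detection.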
# TDP1 cell CPT: DT40-hTDP1 cell growth loss with CPT; hit rate 12% among 420,000; chicken DT40 Tdp1-/-;hTDP1 cells + 20 nM CPT, ATP luminescence, 48 h; Potency, µM (highest dose often 46.2 µM), for the others: at the highest dose activity change, negative = growth inhibition, actives largely listed as inhibitors; note: potency is the fitted concentration of half-maximal effect; % is set by controls: 0 for no effect and ±100 for the full control effect; nearly all actives have a fitted effect of over 55% in size
#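 Cell growth measured by CellTiter-Glo luminescence after a minimum 48 h, 37 C compound exposure with 20 nM CPT in Tdp1-knockout DT40 cells stably expressing hTDP1, seeded 400/well; qHTS titration format.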
# DRD3 agonist: agonists of human D3 dopamine receptor. AID 652048. P35462. D3R DiscoveRx beta-arrestin cells, luminescence, 90 min. hit rate 0.58% among 410,000. max activation, %; in the data active = max activation above about 30%; note: 0% is about no effect
#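 Agonist-mode cell screen: cells plated at 1500/well and incubated overnight at 37 °C, then exposed to library compounds for 90 min at 37 °C. Detection reagent was added for 30–60 min at room temperature, and luminescence was read.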
# IL1B secr inh: inflammasome signaling inhibition, IL-1 beta readout. hit rate 4.7% among 360,000. activity change, % at 57.5 µM. THP-1 LPS/ATP IL-1B secretion, AlphaLISA, 16 h; stronger effect = lower value; in the data active = activity change below about -50%; inconclusive = mostly about -30% to -49%; note: % is set by controls: 0 for no effect and ±100 for the full control effect
#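 THP-1 cells pretreated 1 hr with compounds (up to 57.5 uM final), then stimulated with LPS (250 ng/mL final) plus ATP (1.25 mM final); secreted IL-1B measured by AlphaLISA after 16 hr, decreased signal indicating inhibition.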
# ClpP mod: qHTS Assay for Activators of ClpP; Potency, µM (series often up to 57.5 µM), without a hit: at the highest dose activity change, negative = active; hit rate 1.9% among 340,000; AID 651965, 2013; purified B. subtilis ClpP, FRET peptide cleavage, 20 min; ATP-dependent Clp protease proteolytic subunit (Bacillus subtilis (strain 168)), P80244; active = well fitted falling curve with a large enough effect; inconclusive = small, poorly fitted or top-dose-only effect; inactive = no such curve, though single readings can be large or run the other way; note: potency is the fitted concentration of half-maximal effect; the source files actives as falling curves though it sought activators and does not explain the sign; nearly all actives have a fitted effect of over 65% in size
# Target sequence (P80244 whole entry, looked up): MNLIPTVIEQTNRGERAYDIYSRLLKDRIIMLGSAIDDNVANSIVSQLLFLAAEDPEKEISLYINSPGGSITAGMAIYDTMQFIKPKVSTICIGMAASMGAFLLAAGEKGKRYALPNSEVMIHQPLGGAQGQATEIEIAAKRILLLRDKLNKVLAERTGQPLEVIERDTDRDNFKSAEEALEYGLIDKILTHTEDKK
#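 Buffer: 100 mM Tris/HCl pH8, 100 mM KCl, 0.05% low protease BSA, 2.5% glycerol, 0.01% Tween-20. ClpP 10 microg/mL final; 20 min RT; delta FRET normalized to ADEP and DMSO controls.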
# * marks the source's active call; other numbers are inactive results; ? = inconclusive; · = no result shown; [ ] = dose if it differs, or a comment. In the library only some 21% were active in any assay of this set; here they are far more common. Unless noted, calls come from the whole dose curve; as a rule, active = well fitted inhibition curve with a large enough effect; inconclusive = small, poorly fitted or top-dose-only effect; inactive = flat fitted curve, though single readings scatter.
SMILES,TDP1 cell noCPT,D3 antag,TDP1 cell CPT,DRD3 agonist,IL1B secr inh,ClpP mod
CCC(CO)Nc1ncnc2onc(-c3ccc(F)cc3)c12 (centres undefined),-21.2%,4.7,9.2%,3.5,35.3,·
O=C(Cn1cnc2c(OCc3ccccc3)ncnc21)NCc1ccccc1,16.4µM*,-8.6,?,-6.8,61.3,-1.4%
CCOc1ccc(NC(=O)c2cccc3c(=O)c4c([nH]c23)CCCC4)cc1,-25.4%,·,-18.6%,0.6,·,-2.7%
O=C(Nc1ccccc1)c1cc2ccccc2s1,-23.9%,0.2,0.6%,-14.0,18.5,·
O=c1cccc(-c2cccc3ccccc23)o1,?,3.0,-5.6%,1.0,-5.5,-3.7%
CCN(CC)CCNc1nc(-n2nc(C)cc2C)nc2sc3c(c12)CC(C)(C)OC3,10.3µM*,1.0,?,-25.8,-25.2,1.1%
COc1ccc(C(NC(=O)CN2C(=O)NC3(CCc4ccccc43)C2=O)c2ccccc2)cc1 (centres undefined),?,-2.6,?,-0.5,?,1.5%
O=C(Cn1nc(C(=O)O)c2ccccc2c1=O)NC12CC3CC(CC(C3)C1)C2,-27.7%,10.4,0.6%,1.4,21.8,·
O=C(NCCN1CCOCC1)c1cccc(S(=O)(=O)Nc2ccc(Br)cc2)c1,-14.1%,19.1,-17.1%,0.2,49.5,1.6%
CCOc1cc(CNCCc2ccc(S(N)(=O)=O)cc2)cc(Cl)c1OCc1ccccc1,?,-18.9,12.6µM*,-27.9,-81.0*,1.3%
CCNCc1cc(Cl)c(OCc2ccccc2)c(OCC)c1,?,-10.6,?,-18.4,-93.4*,·
CCOc1ccc2nc(SCC(=O)N3CCN(C(=O)c4ccco4)CC3)sc2c1,11.6µM*,-13.9,?,-1.8,-13.2,-2.6%
CCOc1ccc(N(C)C(=O)CCc2nnc3ccc(N4CCC5(CC4)OCCO5)nn23)cc1,19.5%,-7.0,-12.6%,6.8,-7.9,-4.9%
CCN1CCN(c2cc(C)c3cc(NC(=O)c4cccc(C(F)(F)F)c4)ccc3n2)CC1,13µM*,·,10.3µM*,-12.5,·,51.7%
O=C(N/N=C/c1cc(Br)ccc1O)c1ccncc1,1.64µM*,24.6,4.61µM*,-5.3,162.3,1.7%
CC1CCC(NC(=O)CN2C(=O)NC3(CCCCCC3)C2=O)CC1 (centres undefined),15.1%,-1.5,-4.7%,7.5,-18.1,1.0%
Cc1cccc(Cc2nc3ccccc3[nH]2)c1,?,2.7,-20.2%,-6.9,-17.2,·
N=c1c2ccccc2nnn1-c1cccc(C(F)(F)F)c1,-29.2%,3.5,-17.4%,5.6,-15.0,·
COc1ccc(CCNC(=O)c2cc(C(=O)c3cc(C)ccc3O)cn(CCc3ccc(OC)cc3)c2=O)cc1,?,67.0,?,30.7*,0.0,?
Cc1cc(C)n(-c2nc(NCCN(C)C)c3c4c(sc3n2)CCCC4)n1,6.51µM*,-7.4,8.2µM*,-4.8,-98.4*,·

# From PubChem
